Assays:
Test in all cases: DAPPL (digital affinity profiling via proximity ligation, sequencing); 10 mM Tris-HCl pH 7.5, 50 mM NaCl, 1 mM DTT, 4% glycerol, room temperature, 30 min; GST-TFs on glutathione beads, 16-mer random dsDNA library, 0.1% formaldehyde crosslink after washing; high values mean tight binding
FLI1 = target: T1, FLI1 (Homo sapiens, UniProt Q01543 1-452); conditions: protein: recombinant; tags: N-terminal GST; dsDNA, one strand shown
T1 sequence: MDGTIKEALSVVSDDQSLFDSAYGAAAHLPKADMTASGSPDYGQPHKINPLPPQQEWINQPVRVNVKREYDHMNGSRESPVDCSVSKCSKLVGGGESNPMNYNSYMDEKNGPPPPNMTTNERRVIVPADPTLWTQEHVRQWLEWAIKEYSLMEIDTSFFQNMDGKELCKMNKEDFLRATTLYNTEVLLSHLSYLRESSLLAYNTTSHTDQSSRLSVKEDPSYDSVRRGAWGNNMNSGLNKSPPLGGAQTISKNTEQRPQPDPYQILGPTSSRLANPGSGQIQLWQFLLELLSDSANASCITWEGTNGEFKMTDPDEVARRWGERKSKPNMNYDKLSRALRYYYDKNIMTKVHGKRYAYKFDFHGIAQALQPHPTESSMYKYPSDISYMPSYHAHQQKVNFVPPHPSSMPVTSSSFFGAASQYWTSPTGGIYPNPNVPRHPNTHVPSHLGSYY
In short: (§1)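 GST fusions of human transcription factors were expressed in yeast and captured with glutathione beads. Once given DNA barcodes and pooled alongside a tag-only sample, they were incubated for 30 min at room temperature with 200 nmole of a random double-stranded 16-mer DNA library in Tris/NaCl/DTT/glycerol buffer, then washed, crosslinked (0.1% formaldehyde), proximity-ligated, PCR-amplified and sequenced on an Illumina NextSeq500. The binding signal of each hexamer is its read frequency for a factor divided by its frequency for the tag-only sample.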

ELK1 = target: T2, ELK1 (Homo sapiens, UniProt P19419 1-428); conditions: protein: recombinant; tags: N-terminal GST; dsDNA, one strand shown
T2 sequence: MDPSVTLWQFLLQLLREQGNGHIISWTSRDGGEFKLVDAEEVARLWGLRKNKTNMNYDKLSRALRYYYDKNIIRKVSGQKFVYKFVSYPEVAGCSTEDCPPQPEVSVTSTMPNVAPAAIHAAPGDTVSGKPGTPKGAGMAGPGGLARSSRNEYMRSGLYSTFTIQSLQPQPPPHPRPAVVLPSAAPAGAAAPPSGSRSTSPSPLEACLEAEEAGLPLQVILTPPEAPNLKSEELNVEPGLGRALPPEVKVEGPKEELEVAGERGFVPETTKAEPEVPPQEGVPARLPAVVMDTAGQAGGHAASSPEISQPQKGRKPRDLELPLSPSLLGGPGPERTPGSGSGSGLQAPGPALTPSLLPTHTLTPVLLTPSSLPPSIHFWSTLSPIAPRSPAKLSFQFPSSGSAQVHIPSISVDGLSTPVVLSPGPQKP
In short: as §1

GABPA = target: T3, GABPA (Homo sapiens, UniProt Q06546 1-454); conditions: protein: recombinant; tags: N-terminal GST; dsDNA, one strand shown
T3 sequence: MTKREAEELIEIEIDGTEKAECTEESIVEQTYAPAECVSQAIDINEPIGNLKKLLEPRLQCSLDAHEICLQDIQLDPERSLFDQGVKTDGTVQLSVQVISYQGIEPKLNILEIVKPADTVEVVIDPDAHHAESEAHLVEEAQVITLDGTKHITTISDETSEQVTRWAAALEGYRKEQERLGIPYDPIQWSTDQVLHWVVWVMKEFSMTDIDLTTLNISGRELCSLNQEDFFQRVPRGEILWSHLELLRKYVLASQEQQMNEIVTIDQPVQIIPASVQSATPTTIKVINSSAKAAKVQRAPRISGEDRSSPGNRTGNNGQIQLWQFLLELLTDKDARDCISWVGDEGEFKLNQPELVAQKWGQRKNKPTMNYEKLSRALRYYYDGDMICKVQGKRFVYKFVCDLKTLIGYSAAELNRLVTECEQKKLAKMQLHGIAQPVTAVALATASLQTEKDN
In short: as §1

ERG = target: T4, ERG (Homo sapiens, UniProt P11308 1-479); conditions: protein: recombinant; tags: N-terminal GST; dsDNA, one strand shown
T4 sequence: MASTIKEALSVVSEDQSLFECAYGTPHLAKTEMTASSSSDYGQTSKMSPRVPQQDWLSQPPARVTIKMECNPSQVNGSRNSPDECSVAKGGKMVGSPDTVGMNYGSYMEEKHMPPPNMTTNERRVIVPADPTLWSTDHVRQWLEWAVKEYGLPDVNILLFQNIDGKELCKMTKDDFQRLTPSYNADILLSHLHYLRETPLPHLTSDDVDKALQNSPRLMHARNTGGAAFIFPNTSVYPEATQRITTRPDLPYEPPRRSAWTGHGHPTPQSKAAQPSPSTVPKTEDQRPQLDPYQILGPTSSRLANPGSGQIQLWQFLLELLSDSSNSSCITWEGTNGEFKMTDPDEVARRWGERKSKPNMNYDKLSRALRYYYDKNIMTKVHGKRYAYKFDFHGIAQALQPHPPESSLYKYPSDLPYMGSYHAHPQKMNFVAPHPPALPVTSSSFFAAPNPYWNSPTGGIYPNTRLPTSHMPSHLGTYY
In short: as §1

ELF1 = ELF1 (Homo sapiens, UniProt P32519 1-619); conditions: protein: recombinant; tags: N-terminal GST; dsDNA, one strand shown
In short: as §1

EHF = target: T5, EHF (Homo sapiens, UniProt Q9NZC4 1-300); conditions: protein: recombinant; tags: N-terminal GST; dsDNA, one strand shown
T5 sequence: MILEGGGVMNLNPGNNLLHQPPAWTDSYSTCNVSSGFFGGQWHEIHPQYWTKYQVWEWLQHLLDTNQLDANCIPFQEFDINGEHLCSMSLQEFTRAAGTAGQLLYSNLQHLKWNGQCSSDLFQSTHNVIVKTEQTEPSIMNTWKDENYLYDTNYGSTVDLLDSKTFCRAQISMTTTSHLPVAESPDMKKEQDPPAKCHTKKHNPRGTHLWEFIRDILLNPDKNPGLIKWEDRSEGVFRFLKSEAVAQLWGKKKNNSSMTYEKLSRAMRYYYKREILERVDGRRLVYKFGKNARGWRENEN
In short: as §1

SPI1 = SPI1 (Homo sapiens, UniProt P17947 1-270); conditions: protein: recombinant; tags: N-terminal GST; dsDNA, one strand shown
In short: as §1

SPIB = SPIB (Homo sapiens, UniProt Q01892 1-262); conditions: protein: recombinant; tags: N-terminal GST; dsDNA, one strand shown
In short: as §1

ELK3 = target: T6, ELK3 (Homo sapiens, UniProt P41970 1-407); conditions: protein: recombinant; tags: N-terminal GST; dsDNA, one strand shown
T6 sequence: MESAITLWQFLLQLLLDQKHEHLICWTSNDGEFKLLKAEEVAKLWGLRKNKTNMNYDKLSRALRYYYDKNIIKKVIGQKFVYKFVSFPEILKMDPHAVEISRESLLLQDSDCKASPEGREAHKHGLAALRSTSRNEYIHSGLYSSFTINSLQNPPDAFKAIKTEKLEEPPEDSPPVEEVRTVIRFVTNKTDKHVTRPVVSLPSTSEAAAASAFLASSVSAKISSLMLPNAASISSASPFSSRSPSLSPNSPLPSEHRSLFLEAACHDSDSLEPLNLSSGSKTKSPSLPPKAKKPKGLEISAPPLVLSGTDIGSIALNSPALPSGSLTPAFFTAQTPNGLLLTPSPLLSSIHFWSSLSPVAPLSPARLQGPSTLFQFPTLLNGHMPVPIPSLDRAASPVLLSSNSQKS
In short: as §1

FEV = target: T7, FEV (Homo sapiens, UniProt Q99581 1-238); conditions: protein: recombinant; tags: N-terminal GST; dsDNA, one strand shown
T7 sequence: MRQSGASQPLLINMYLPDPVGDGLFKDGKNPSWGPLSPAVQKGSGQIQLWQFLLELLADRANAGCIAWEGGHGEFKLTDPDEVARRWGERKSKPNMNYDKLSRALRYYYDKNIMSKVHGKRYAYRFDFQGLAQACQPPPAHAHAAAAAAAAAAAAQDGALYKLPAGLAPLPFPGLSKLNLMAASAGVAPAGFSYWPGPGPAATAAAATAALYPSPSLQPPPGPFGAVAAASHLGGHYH
In short: as §1

ETV5 = ETV5 (Homo sapiens, UniProt P41161 1-510); conditions: protein: recombinant; tags: N-terminal GST; dsDNA, one strand shown
In short: as §1

HSF1 = HSF1 (Homo sapiens, UniProt Q00613 1-529); conditions: protein: recombinant; tags: N-terminal GST; chain copies: 3; dsDNA, one strand shown
In short: as §1

SPIC = target: T8, SPIC (Homo sapiens, UniProt Q8N5J4 1-248); conditions: protein: recombinant; tags: N-terminal GST; dsDNA, one strand shown
T8 sequence: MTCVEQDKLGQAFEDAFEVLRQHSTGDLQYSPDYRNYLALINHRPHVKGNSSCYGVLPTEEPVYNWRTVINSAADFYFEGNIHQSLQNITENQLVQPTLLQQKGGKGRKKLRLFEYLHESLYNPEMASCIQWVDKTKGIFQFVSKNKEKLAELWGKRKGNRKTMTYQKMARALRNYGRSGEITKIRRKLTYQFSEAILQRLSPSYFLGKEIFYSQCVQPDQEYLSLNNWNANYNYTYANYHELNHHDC
In short: as §1

ELF4 = ELF4 (Homo sapiens, UniProt Q99607 1-663); conditions: protein: recombinant; tags: N-terminal GST; dsDNA, one strand shown
In short: as §1

ELK4 = target: T9, ELK4 (Homo sapiens, UniProt P28324-2 1-405); conditions: protein: recombinant; tags: N-terminal GST; dsDNA, one strand shown
T9 sequence: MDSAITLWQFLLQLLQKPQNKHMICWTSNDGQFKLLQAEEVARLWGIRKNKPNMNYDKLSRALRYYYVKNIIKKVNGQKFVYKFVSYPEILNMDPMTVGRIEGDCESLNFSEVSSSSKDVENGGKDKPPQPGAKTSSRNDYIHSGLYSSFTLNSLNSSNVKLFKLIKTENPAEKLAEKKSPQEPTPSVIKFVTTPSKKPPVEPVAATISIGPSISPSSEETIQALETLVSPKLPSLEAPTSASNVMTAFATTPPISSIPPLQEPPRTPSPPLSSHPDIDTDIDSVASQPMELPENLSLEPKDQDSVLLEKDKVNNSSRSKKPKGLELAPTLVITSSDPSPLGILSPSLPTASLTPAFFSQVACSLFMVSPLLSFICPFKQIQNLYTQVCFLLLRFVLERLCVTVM
In short: as §1

ETV2 = target: T10, ETV2 (Homo sapiens, UniProt O00321 1-342); conditions: protein: recombinant; tags: N-terminal GST; dsDNA, one strand shown
T10 sequence: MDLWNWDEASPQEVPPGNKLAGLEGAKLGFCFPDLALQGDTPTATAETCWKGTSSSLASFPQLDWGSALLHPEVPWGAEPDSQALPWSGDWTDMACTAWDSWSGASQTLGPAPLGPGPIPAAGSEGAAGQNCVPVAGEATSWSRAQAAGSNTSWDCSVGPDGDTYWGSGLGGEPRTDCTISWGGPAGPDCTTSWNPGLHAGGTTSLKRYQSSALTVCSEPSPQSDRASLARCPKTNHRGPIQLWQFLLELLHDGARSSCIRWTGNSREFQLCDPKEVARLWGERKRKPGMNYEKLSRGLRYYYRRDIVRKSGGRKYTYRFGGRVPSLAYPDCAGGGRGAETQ
In short: as §1

ELF3 = target: T11, ELF3 (Homo sapiens, UniProt P78545 1-371); conditions: protein: recombinant; tags: N-terminal GST; dsDNA, one strand shown
T11 sequence: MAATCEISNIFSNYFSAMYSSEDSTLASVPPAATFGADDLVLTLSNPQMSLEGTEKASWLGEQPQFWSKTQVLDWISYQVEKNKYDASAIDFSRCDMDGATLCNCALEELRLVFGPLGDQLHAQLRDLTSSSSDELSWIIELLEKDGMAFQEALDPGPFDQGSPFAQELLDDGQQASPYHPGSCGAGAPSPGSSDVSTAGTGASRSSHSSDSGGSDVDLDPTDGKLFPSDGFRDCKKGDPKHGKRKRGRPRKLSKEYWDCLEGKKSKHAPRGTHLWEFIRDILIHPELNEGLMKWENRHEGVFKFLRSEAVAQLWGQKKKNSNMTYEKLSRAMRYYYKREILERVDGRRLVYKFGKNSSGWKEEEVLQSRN
In short: as §1

CRX = CRX (Homo sapiens, UniProt O43186 1-299); conditions: protein: recombinant; tags: N-terminal GST; dsDNA, one strand shown
In short: as §1

ETV1 = ETV1 (Homo sapiens, UniProt P50549 1-477); conditions: protein: recombinant; tags: N-terminal GST; dsDNA, one strand shown
In short: as §1

Sequence of SPIB (Q01892 whole entry): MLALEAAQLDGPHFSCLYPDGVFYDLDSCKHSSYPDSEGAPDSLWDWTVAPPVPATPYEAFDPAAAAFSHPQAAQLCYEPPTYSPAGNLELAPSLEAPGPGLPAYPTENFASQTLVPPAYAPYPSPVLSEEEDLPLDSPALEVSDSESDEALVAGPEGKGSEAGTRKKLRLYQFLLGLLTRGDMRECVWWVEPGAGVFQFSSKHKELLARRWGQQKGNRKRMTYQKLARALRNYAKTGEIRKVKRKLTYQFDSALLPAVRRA
Sequence of ETV5 (P41161 whole entry): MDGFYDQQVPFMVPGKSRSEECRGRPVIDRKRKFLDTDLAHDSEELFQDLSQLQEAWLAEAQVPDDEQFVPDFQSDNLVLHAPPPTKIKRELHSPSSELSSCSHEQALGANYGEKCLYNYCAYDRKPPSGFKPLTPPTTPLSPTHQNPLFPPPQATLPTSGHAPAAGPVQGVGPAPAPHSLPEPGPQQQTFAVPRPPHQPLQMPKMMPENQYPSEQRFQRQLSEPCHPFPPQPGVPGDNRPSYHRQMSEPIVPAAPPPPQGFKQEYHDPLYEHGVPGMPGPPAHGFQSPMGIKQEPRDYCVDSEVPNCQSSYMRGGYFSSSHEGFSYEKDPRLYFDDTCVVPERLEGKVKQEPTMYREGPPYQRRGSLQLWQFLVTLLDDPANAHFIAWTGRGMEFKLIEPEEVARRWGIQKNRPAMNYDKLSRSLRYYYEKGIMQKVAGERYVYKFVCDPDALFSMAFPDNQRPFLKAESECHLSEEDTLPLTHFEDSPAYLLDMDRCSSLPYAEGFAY
Sequence of ELF4 (Q99607 whole entry): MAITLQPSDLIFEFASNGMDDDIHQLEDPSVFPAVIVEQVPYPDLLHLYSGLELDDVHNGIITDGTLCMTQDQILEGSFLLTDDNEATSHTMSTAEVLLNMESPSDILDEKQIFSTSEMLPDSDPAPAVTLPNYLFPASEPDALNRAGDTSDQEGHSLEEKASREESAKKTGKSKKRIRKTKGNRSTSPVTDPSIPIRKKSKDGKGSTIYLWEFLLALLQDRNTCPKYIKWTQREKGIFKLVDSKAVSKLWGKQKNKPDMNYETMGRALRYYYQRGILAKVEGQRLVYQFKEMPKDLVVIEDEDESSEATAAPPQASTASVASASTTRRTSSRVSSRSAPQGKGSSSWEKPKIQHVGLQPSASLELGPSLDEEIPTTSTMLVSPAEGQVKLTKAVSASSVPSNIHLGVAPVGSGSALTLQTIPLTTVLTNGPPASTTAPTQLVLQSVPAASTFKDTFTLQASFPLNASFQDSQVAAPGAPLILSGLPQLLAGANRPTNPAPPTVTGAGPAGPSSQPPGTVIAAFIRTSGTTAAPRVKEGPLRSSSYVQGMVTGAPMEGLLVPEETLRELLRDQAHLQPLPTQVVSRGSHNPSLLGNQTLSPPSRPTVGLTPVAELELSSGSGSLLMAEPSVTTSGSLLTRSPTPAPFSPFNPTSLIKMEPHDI
Sequence of ETV1 (P50549 whole entry): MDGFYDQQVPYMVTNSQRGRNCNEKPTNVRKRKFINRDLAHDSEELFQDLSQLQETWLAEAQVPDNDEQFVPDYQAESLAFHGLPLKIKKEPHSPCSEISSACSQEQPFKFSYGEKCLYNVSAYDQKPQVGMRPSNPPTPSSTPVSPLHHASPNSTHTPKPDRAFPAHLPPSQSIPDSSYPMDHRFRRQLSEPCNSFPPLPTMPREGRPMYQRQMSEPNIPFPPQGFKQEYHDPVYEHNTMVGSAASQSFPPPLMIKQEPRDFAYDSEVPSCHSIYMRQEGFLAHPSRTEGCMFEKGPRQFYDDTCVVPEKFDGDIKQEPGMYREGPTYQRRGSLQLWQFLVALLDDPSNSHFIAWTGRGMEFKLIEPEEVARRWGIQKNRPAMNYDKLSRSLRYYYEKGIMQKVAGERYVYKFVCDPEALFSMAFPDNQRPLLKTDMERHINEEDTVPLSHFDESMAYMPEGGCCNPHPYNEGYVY
Sequence of ELF1 (P32519 whole entry): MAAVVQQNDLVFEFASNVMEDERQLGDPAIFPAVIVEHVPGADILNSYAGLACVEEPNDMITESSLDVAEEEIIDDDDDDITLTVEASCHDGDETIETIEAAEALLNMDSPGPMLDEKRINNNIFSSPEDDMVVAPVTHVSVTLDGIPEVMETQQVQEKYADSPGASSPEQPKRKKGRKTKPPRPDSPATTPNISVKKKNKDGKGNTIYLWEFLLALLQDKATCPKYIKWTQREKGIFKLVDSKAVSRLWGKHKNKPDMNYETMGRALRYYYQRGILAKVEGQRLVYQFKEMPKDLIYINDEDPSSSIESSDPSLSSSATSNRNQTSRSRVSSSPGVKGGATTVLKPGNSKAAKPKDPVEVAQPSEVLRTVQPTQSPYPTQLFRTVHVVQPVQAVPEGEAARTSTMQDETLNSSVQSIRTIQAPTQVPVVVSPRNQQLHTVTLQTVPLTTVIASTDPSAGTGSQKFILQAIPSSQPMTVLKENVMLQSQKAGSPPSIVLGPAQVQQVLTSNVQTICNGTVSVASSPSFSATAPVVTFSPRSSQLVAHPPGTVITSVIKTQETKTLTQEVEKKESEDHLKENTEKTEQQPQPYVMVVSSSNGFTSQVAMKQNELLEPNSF
Sequence of CRX (O43186 whole entry): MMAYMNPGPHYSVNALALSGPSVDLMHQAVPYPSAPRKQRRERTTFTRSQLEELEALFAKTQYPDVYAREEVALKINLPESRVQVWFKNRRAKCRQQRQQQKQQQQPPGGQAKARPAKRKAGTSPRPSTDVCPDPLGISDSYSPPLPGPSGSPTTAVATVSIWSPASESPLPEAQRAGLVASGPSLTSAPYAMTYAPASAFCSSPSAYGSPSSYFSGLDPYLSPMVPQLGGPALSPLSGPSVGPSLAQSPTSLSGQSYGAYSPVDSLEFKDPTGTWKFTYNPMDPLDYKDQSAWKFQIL
Sequence of HSF1 (Q00613 whole entry): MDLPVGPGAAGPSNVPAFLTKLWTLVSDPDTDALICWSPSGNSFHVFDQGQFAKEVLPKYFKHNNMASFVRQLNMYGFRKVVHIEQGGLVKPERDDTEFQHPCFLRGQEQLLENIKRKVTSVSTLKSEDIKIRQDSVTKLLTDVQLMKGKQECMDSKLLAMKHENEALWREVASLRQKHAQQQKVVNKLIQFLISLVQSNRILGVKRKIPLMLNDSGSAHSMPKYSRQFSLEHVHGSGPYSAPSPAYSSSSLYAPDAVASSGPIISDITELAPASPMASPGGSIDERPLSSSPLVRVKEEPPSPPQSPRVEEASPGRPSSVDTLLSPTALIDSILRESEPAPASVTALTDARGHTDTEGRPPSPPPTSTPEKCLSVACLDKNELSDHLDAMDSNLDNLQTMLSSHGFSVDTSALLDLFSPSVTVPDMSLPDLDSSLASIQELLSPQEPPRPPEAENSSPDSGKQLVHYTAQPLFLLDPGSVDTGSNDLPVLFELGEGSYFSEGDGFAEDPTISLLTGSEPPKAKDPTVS

## TATAGA
FLI1
  binding signal: 1.02 fold enrichment (6-mer frequency, TF over GST control)
ELK1
  binding signal: 1.07 fold enrichment (6-mer frequency, TF over GST control)
GABPA
  binding signal: 1.12 fold enrichment (6-mer frequency, TF over GST control)
ERG
  binding signal: 1 fold enrichment (6-mer frequency, TF over GST control)
ELF1
  binding signal: 1.13 fold enrichment (6-mer frequency, TF over GST control)
EHF
  binding signal: 1.07 fold enrichment (6-mer frequency, TF over GST control)
SPI1
  binding signal: 1.13 fold enrichment (6-mer frequency, TF over GST control)
SPIB
  binding signal: 1.07 fold enrichment (6-mer frequency, TF over GST control)
ELK3
  binding signal: 1.14 fold enrichment (6-mer frequency, TF over GST control)
FEV
  binding signal: 1.04 fold enrichment (6-mer frequency, TF over GST control)
ETV5
  binding signal: 1.08 fold enrichment (6-mer frequency, TF over GST control)
HSF1
  binding signal: 1.52 fold enrichment (6-mer frequency, TF over GST control)
SPIC
  binding signal: 1.04 fold enrichment (6-mer frequency, TF over GST control)
ELF4
  binding signal: 1.09 fold enrichment (6-mer frequency, TF over GST control)
ELK4
  binding signal: 1 fold enrichment (6-mer frequency, TF over GST control)
ETV2
  binding signal: 1.08 fold enrichment (6-mer frequency, TF over GST control)
ELF3
  binding signal: 1.17 fold enrichment (6-mer frequency, TF over GST control)
CRX
  binding signal: 1.45 fold enrichment (6-mer frequency, TF over GST control)
ETV1
  binding signal: 1.13 fold enrichment (6-mer frequency, TF over GST control)
